# Pf growth 96h: Primary qHTS for delayed death inhibitors of the malarial parasite plastid, 96 hour incubation; P. falciparum luciferase reporter growth, 96 h; Potency, µM (highest dose often 28.7 µM), without a hit: at the highest dose activity change, negative = inhibition, most hits filed as inhibitors; 6.9% of 320,000 active; also: potency is read from the fitted curve at half-maximal effect; % is scaled to controls: 0 for no effect and ±100 for the full control effect
#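 Luminescence readout: decreased luciferase signal marks inhibited growth of reporter-expressing P. falciparum in infected red cells (2% hematocrit, 0.05% parasitemia final), exposed to compound two generations (96 h, 37 C, 5% CO2).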
# LmPK inhibitor: qHTS Assay for Inhibitors of Leishmania Mexicana Pyruvate Kinase (LmPK); purified LmPK, Kinase-Glo ATP luminescence, 1 h; AID 1721, 2009; 0.37% of 290,000 active; Potency, µM (titrated, usually from 57.5 µM), inactives show at the highest dose activity change, negative = inhibition, actives largely listed as inhibitors; also: potency is read from the fitted curve at half-maximal effect; % is scaled to controls: 0 for no effect and ±100 for the full control effect
# Target sequence (Q27686 whole entry, looked up): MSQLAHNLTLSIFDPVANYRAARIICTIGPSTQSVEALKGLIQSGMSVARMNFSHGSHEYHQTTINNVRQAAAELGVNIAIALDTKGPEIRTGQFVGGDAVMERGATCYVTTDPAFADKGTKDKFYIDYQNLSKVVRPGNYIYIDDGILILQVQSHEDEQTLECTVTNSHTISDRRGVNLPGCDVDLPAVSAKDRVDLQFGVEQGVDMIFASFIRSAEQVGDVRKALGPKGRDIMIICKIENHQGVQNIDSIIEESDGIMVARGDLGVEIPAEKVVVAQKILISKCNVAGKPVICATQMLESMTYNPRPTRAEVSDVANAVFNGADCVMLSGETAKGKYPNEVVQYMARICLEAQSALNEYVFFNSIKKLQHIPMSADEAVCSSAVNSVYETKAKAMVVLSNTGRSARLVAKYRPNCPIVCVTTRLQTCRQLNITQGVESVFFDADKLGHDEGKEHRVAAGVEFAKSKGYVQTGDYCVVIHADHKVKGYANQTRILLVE
#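 In 50 mM imidazole pH 7.2 with 7 mM MgCl2, LmPK (0.1 nM) turned over PEP (0.5 mM) and ADP (0.1 mM) for 1 h at room temperature. Luciferase read-out of ATP.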
# Cycloheximide cs: Cycloheximide Counterscreen for Small Molecule Inhibitors of Shiga Toxin. cell reporter, cycloheximide protein synthesis inhibition counterscreen. max response, %. 12% of 300,000 active. AID 2314, 2010; in the data active = max response mostly above about 13%, no sharp cut-off; inactive = mostly below about 14%; also: read at 38.3 µM for the half of the compounds with a filed dose; 0% is about no effect
# Shiga toxin inh: A qHTS for Small Molecule Inhibitors of Shiga Toxin | inhibition, % at 38.7 µM | AID 2315, 2010 | Vero cells, Shiga toxin protein synthesis inhibition reporter | 9.2% of 290,000 active; in the data active = inhibition mostly above about 28%, no sharp cut-off; inactive = mostly below about 43%; also: 0% is about no effect
# Pf growth 48h: Primary qHTS for delayed death inhibitors of the malarial parasite plastid, 48 hour incubation; P. falciparum luciferase growth in erythrocytes, 48 h; Potency, µM (titrated, usually from 28.7 µM), without a hit: top-dose activity change, negative = inhibition, hits mostly inhibitors; 5.9% of 310,000 active; AID 504832, 2011; also: potency is read from the fitted curve at half-maximal effect; % is scaled to controls: 0 for no effect and ±100 for the full control effect
#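 Cell-based growth assay: transgenic P. falciparum expressing firefly luciferase, cultured in red cells within RPMI 1640 containing 0.5% w/v Albumax, 24 mM bicarbonate and gentamycin. A drop in luciferase activity indicates inhibition.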
# The depositor's hits bear a star; i = inactive; ? = inconclusive; nt = no result shown; + = active, no number; ! = not active in a repeat; [ ] = another dose, or the depositor's remark. Compounds with a hit are over-represented: about 22% of the library has one in this group of screens. Unless noted, calls follow the shape of the dose curve; as a rule, active = well fitted inhibition curve with a large enough effect; inconclusive = small, poorly fitted or top-dose-only effect, or another doubt; inactive = no such curve, though single readings can be large or run the other way.
SMILES,Pf growth 96h,LmPK inhibitor,Cycloheximide cs,Shiga toxin inh,Pf growth 48h
Cc1ccc(NC(=O)c2ccccc2O)cc1,-89%,-24%,34*,+,-7%
COc1cc(CNCc2cccs2)ccc1OCC(=O)NC(C)(C)C,45%,-3%,-1,-21,35%
O=C(O)c1ccc(-n2c(O)c(C=C3N=c4ccccc4=N3)sc2=S)cc1,112%,-2%,0,2,30%
CC(C)CN(C(=O)c1cccc(S(=O)(=O)N2CCN(C)CC2)c1)C1CCS(=O)(=O)C1 (configuration not stated),25%,nt,nt,nt,0%
O=C(c1cc(S(=O)(=O)N2CCOCC2)ccc1F)N1CCCc2ccccc21,-16%,0%,22*,27,?
CCN(CC)S(=O)(=O)c1cccc(NC(=O)CCNC(=O)c2ccc([N+](=O)[O-])cc2)c1,-6%,1%,14*,48*,?
COc1ccc(CNCC(O)(c2ccc(F)cc2)c2ccc(F)cc2)cc1,?,-6%,24,42,12µM*
CCS(=O)(=O)N1CCc2nc(-c3ccccc3)sc2C1,392%,-10%,48*,72*,170%
O=C1C2C(c3ccccc3)(C(=O)N1c1ccc(Cl)cc1)C2(c1ccccc1)c1ccccc1 (configuration not stated),?,5%,-3,10,4.1µM*
Cc1cc(=O)n2c(n1)SCOC2,-5%,-4%,0,-3,?
C/C(=N\NC(=O)c1ccc(Cl)c(Cl)c1)c1ccc(Br)s1,10%,0%,-1,-2,-18%
CC(C)(C)c1cc(CN(CCO)CCO)c(O)c(C(C)(C)C)c1,?,4%,-2,1,?
O=C(Nc1ccccc1C(=O)Nc1ccccc1)c1ccccc1F,?,3%,-5,-4,6%[0.00184 µM]
Cc1cc(=O)[nH]c2c(C)cc(S(=O)(=O)N3CCCCC3)cc12,13µM*,-4%,1,3,-6%
COc1ccc(C2Nc3ccccc3C(=O)N2Cc2ccco2)cc1CN1C(=O)c2ccccc2C1=O (configuration not stated),?,5%,1,43*!,13µM*
COc1cc(/C=C/C(=O)NC(C)C)ccc1OCc1ccccc1,0%,1%,-1,38,13µM*
O=C(CSCC(=O)NCc1ccco1)NCc1ccco1,?,0%,2,-17,27%
Cc1ccc(S(=O)(=O)NC(C)c2ccccc2)cc1[N+](=O)[O-] (configuration not stated),12µM*,7%,-1,-6,16%
Cc1sc2ncnc(OCC(=O)N3CCN(C(=O)c4ccco4)CC3)c2c1C,-12%,-1%,0,23,22%
Nc1nc(NCCO)nc(NC2CCCCC2)c1[N+](=O)[O-],5.2µM*,0%,0,-6,nt
CC(=O)OC1CC[C@@]2(C)C(=CC[C@H]3[C@@H]4CC[C@H](C(C)=O)[C@@]4(C)CC[C@@H]32)C1 (some centres not stated),nt,nt,-4,-1,nt
Cc1ccc(CNC(=O)C(C)OC(=O)c2cccs2)cc1 (configuration not stated),?,-3%,2,-23,11%
CCCCn1c(SCC(=O)N2c3ccccc3CCc3ccccc32)nc2c1c(=O)n(C)c(=O)n2C,?,5%,-2,-3,6%
CCn1cc(C(=O)N[C@@H](C)C(=O)NCCCn2ccnc2)c(=O)c2cc3c(cc21)OCO3,?,6%,-2,-2,-9%
CC(C(=O)Nc1ncc([N+](=O)[O-])s1)N1C(=O)c2ccccc2S1(=O)=O (configuration not stated),10%,nt,nt,nt,3%
SMILES,Pf growth 96h,LmPK inhibitor,Cycloheximide cs,Shiga toxin inh,Pf growth 48h
C/C(=N\NC(=O)NC1CCCCC1)c1ccc(Cl)s1,?,6%,-2,5,?
CCOc1ccc(CN2CCN(Cc3cc4c(cc3Cl)OCO4)CC2CCO)cc1 (configuration not stated),?,-2%,-3,-13,?
COc1ccc(NC(=O)NCc2ccccc2F)cc1OC,10µM*,-7%,-1,-22,6%
Cc1cc(C)c2nc(N3CCCC(C(=O)NCCCN4CCOCC4)C3)sc2c1 (configuration not stated),nt,0%,14,42,7%
O=C(CCNC(=O)c1ccco1)Nc1ccc(C(F)(F)F)cc1,?,-6%,-2,-18,3%
CC(C)(C)NC(=O)c1cc(-c2ccc3c(c2)OCO3)nc2ccccc12,-4%,-4%,14,20,-12%
CC(=O)n1cc([C@@H]2C=C(C(=O)Nc3ccccc3)O[C@H](OCc3ccc(CO)cc3)C2)c2ccccc21,5.9µM*,3%,13,15,?
Fc1cccc(C2CCCCN2Cc2nc(C3CC3)no2)c1 (configuration not stated),?,1%,-1,4,6%
CCCCNC(=O)CSc1nc2ccc(Nc3nc(N4CCOCC4)nc(N4CCOCC4)n3)cc2s1,8.3µM*,-12%,2,1,?
CCC(=O)N(Cc1ccco1)C1CC(=O)N(c2ccccc2)C1=O (configuration not stated),-13%,-8%,-2,-3,16%
OCCOCCNc1ncnc2c1cnn2-c1ccccc1,63%,0%,-2,-12,1.3µM*
CN(C)c1ccc(N/C=C/C(=O)C(C)(C)C)cc1,nt,-6%,60,148*,2.3µM*
C/C(CCN1CCc2nc(-c3ccccc3)c(-c3ccccc3)cc2C1)=N\O[C@@H](C)c1cn([C@H](CO)Cc2ccccc2)nn1,13µM*,3%,-2,-10,?
Clc1cc(NCc2cccs2)ccc1N1CCOCC1,3%,-3%,46*,57*,31%
N/C(=N\OC(=O)c1cccc(Br)c1)c1ccncc1,-1%,2%,35*,83*,8%
C[C@@H]1C[C@H]2[C@@H]3CCC4=CC(=O)C=C[C@]4(C)[C@@]3(Cl)[C@@H](O)C[C@]2(C)[C@@]1(OC(=O)c1ccco1)C(=O)CCl,2.1µM*,nt,nt,nt,1.9µM*
CCCCN1CCc2c1nc1ccc(Br)cc1c2N,1.7µM*,-2%,-3,23,nt
O=C(Cc1nc(=O)c2ccccc2s1)Nc1ccccc1,102%,-1%,59*,67*,194%
Cc1c(C(=O)NCc2cccnc2)oc2ccc(S(=O)(=O)N3CCCCCC3)cc12,7%,8%,-2,-11,9.3µM*
COc1ccc2nc(/N=C\N(C)C)sc2c1,-20%,-12%,16,20,57%
CCCCNC(=S)N1CCN(c2nc3ccccc3s2)CC1,?,-2%,-2,-2,0%

# Bioassay records: PubChem BioAssay, National Center for Advancing Translational Sciences (NCATS)
